Measured values from PubChem BioAssay (NCI).
This is part of a sample that, as a whole, favours compounds with a hit. Of some 83,000 tested, about 20% had one in any assay.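 For each line, cells grew in 96-well plates with the test compound present at a single concentration for 48 hours.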 A number with no mark means an inactive call. The source made the active and inactive calls. How the source made its calls: active means growth percent below 10; inactive means the rest.

Key:
Test in all cases: NCI-60 one-dose screen, 48 h (100 = growth as untreated, 0 = no growth, -100 = all killed)
Details in all cases: 10 µM unless noted
HCT-15 colon = test system: HCT-15 colon
HT29 colon = test system: HT29 colon
SNB-75 CNS = test system: SNB-75 CNS
SNB-19 CNS = test system: SNB-19 CNS
U251 CNS = test system: U251 CNS
PC-3 prostate = test system: PC-3 prostate
UACC-62 melanoma = test system: UACC-62 melanoma
LOX IMVI melanoma = test system: LOX IMVI melanoma
SK-MEL-28 melanoma = test system: SK-MEL-28 melanoma
SK-MEL-2 melanoma = test system: SK-MEL-2 melanoma
EKVX NSCLC = test system: EKVX NSCLC
SN12C renal = test system: SN12C renal
UO-31 renal = test system: UO-31 renal
TK-10 renal = test system: TK-10 renal
ACHN renal = test system: ACHN renal
CAKI-1 renal = test system: CAKI-1 renal
A498 renal = test system: A498 renal
CCRF-CEM leukemia = test system: CCRF-CEM leukemia
MOLT-4 leukemia = test system: MOLT-4 leukemia

| Compound | growth (HCT-15 colon) | growth (HT29 colon) | growth (SNB-75 CNS) | growth (SNB-19 CNS) | growth (U251 CNS) | growth (PC-3 prostate) | growth (UACC-62 melanoma) | growth (LOX IMVI melanoma) | growth (SK-MEL-28 melanoma) | growth (SK-MEL-2 melanoma) | growth (EKVX NSCLC) | growth (SN12C renal) | growth (UO-31 renal) | growth (TK-10 renal) | growth (ACHN renal) | growth (CAKI-1 renal) | growth (A498 renal) | growth (CCRF-CEM leukemia) | growth (MOLT-4 leukemia) |
| --- | --- | --- | --- | --- | --- | --- | --- | --- | --- | --- | --- | --- | --- | --- | --- | --- | --- | --- | --- |
| CCOC(=O)C1OC1(c1ccccc1)c1ccccc1 (stereo not drawn) | 109% | 107% | 108% | 107% | 100% | 98.7% | 98% | 113% | 119% | 112% | 101% | 98.7% | 88.1% | 107% | 103% | 79.5% | 106% | 100% | 105% |
| O=C(O)c1cccc2c1-c1ccc(Cl)cc1C2 | 102% | 109% | 88.2% | 105% | 108% | 108% | 102% | – | 108% | 102% | 110% | 105% | 89.7% | 103% | 107% | 86.5% | 96.8% | 99.5% | 89.9% |
| CC(CNc1nc(Nc2ccc(Cl)c(Cl)c2)nc(C(Cl)(Cl)Cl)n1)N(C)C (stereo not drawn) | -27.7% (active) | -76.3% (active) | -18.9% (active) | -1.09% (active) | -82.6% (active) | -40.3% (active) | -4.78% (active) | -57.2% (active) | – | -92.1% (active) | 18.5% | 16.2% | -3.58% (active) | -61.7% (active) | 6.79% (active) | -19.1% (active) | 22.8% | -3.41% (active) | -49.4% (active) |
| Cn1cc(-c2csc(-c3cn(CCNC(=O)OC(C)(C)C)c4ccc(F)cc34)n2)c2cccnc21 | 52.8% | 76.2% | 86.3% | 90.3% | 82.2% | 25.9% | – | 71.9% | 88.7% | 82.4% | 55.9% | 85.9% | 39.7% | 104% | 69.2% | – | 91.1% | 33.5% | 31.8% |
| COc1cc(-c2cc(-c3nc4ccc(F)cc4[nH]3)[nH]n2)cc(OC)c1OC | 24.1% | 69.3% | 15.2% | 70.8% | 46.2% | -18.1% (active) | -25.4% (active) | – | 7.54% (active) | 17.5% | – | 33.8% | 26.1% | 63.7% | 19.6% | 28.4% | 8.73% (active) | – | – |
| CCCCN1CCCCn2c1nc1c2c(=O)n(C)c(=O)n1C | 108% | 102% | 94.1% | 104% | 95% | 108% | 101% | 99% | 117% | 91.9% | 105% | 102% | 93.1% | 103% | 107% | 95.5% | 96.3% | 113% | 96.6% |
| Cc1ccc(Nc2c(C(N)=O)cnc3ccc(S(=O)(=O)Nc4cc(C)on4)cc23)cc1 | 108% | 98.3% | 81% | 94.7% | 95.6% | 86.5% | 91.8% | 95.8% | 101% | 109% | – | 97.9% | 78.2% | 118% | 89.2% | – | 88.8% | 100% | 101% |
| C[Si](C)(C)Cc1ccccc1 | 110% | 114% | 87.8% | 116% | 114% | 105% | – | 102% | 128% | 163% | 110% | 108% | 95.9% | 122% | 106% | 98.5% | 164% | -49.7% (active) | 118% |
| COc1ccc(-c2nc3c(c(C)nn3-c3ccc(F)cc3)c(=O)[nH]2)cc1 | 83% | 58.6% | 11.1% | 75% | 44% | 78.1% | – | 75.2% | 96.8% | 92.3% | 81.6% | 56.9% | 52.1% | 65.8% | 6.33% (active) | – | 70.8% | 86.9% | 98.1% |
